# PubChem BioAssay AID504466 (National Center for Advancing Translational Sciences (NCATS), 2011)
# The whole screen tested about 330,000 compounds, of which about 4,200 (1.3%) were called active. About 6% were inconclusive and are not listed. The entries come from a sample that favours actives as a whole. Values without a mark were called inactive. Calls follow the shape of the dose curve; as a rule, active = well fitted activation curve with a large enough effect; inconclusive = small, poorly fitted or top-dose-only effect; inactive = no such curve, though single readings can be large or run the other way.
# Assay: qHTS screen for small molecules that induce genotoxicity in human embryonic kidney (HEK293T) cells expressing luciferase-tagged ELG1; also: nearly all actives have a fitted effect of over 60% in size; as to activity change, positive = activation: % of control where 0% means no effect
# Conditions: HEK293T ELG1-luciferase reporter, luminescence, 16 h; series mostly up to 46 µM; activity change, positive = activation: at the top concentration
# Text: NIH Molecular Libraries Probe Production Network [MLPCN] NIH Chemical Genomics Center [NCGC] MLPCN Grant: 1 R03 MH092164-01 Assay Provider: Kyungjae Myung, NHGRI, NIH Keywords: MLPCN, qHTS, NCGC, genotoxicity, cancer Assay Overview: Cancer cells divide rapidly compared to normal cells in the body. During cell division, cancer cells need to duplicate their genome by DNA replication. The failure of genome duplication leads to cancer cells' death. Therefore, inhibitors of DNA replication could specifically kill cancer cells. Based on this concept, many chemotherapeutic agents were developed and have been used to treat cancer patients. However, there are a limited number of agents available in the clinical setting, and some of those that do exist have low efficacy and severe side effects. Therefore, if we can find the compounds that effectively block DNA replication either by directly damaging DNA or by inhibiting other cellular mechanisms, the options for cancer treatment will be broadened. With this in mind, we developed a quantitative high-throughput ELG1-luciferase reporter gene assay. Since the level of human ELG1 protein is enhanced in response to genetic stresses, increases in luciferase activity can be used to identify compounds that cause genetic stress.
# Assay Protocol Summary: For genotoxicity screening, 2,000 cells in 5 uL/well were dispensed into white, solid-bottom 1536-well plates using a solenoid-based dispenser. Following transfer of 23 nL compound or DMSO vehicle by a pin tool, the plates were incubated 16 hr at 37 °C and 5% CO2. 5 ul ONE-Glo (Promega) was then added to each plate and following a 30 min incubation at room temperature, luciferase activity was quantified on a ViewLux CCD-based plate reader.
# Potency is read from the fitted curve at half-maximal effect.
Structure (SMILES),Potency,"activity change, positive = activation [%]"
COc1ccc(CCNC(=O)COC(=O)c2ncc(Cl)c(Cl)c2Cl)cc1OC,–,1.91
O=C(Nc1cccc(-c2nc3ccccc3[nH]2)c1)c1ccc(C(=O)Nc2cccc(-c3nc4ccccc4[nH]3)c2)cc1,–,8.18
Cn1cncc1C#Cc1c(-c2ccsc2)sc2ccccc12,–,-2.38
O=C(c1cc(-c2ccc(O)cc2)on1)N1CCOCC1,4.61 µM (active),–
Cn1cccc1C(=O)OCC(=O)c1ccc(Br)s1,–,17.4
CCS(=O)(=O)n1nc(-c2ccccc2)nc1SCc1ccccc1,10.3 µM (active),–
COc1ccc(C(CC(=O)c2ccccc2)S(=O)(=O)c2ccccc2)cc1 (stereo unspecified),18.4 µM (active),–
NC(=O)COC(=O)/C=C/c1ccc2ccccc2n1,–,-0.149
CC(OC(=O)/C=C/c1ccccc1)C(=O)Nc1ccc(C(N)=O)cc1 (stereo unspecified),–,0.672
O=C(Nc1cc(S(=O)(=O)N2CCOCC2)ccc1N1CCOCC1)c1c(F)cccc1Cl,–,-0.0492
C=CC[C@H](CC(=O)NCCO)C(=O)N[C@@H](COC(=O)[C@@H](CC=C)Cc1ccc(F)cc1)Cc1c[nH]c2ccccc12,–,-2.33
COc1ccccc1-c1nnc2n1N=C(c1ccc(OC(F)F)c(OCC3CC3)c1)CS2,–,7.86
Cc1noc(C)c1NC(=O)Nc1ccc2c(c1)C(=O)N([C@H](C)CO)C[C@H](C)[C@@H](CN(C)C(=O)Nc1ccccc1)O2,–,3.31
Clc1cccc(N=C2NN=C(c3ccc4c(c3)OCCO4)CS2)c1,2.31 µM (active),–
C/C(=N\Nc1ncc(Cl)cc1Cl)c1ccc(S(=O)(=O)NCc2ccco2)cc1,–,0.852
O=C(NCc1ccccc1Cl)c1csc2c1CCCCC2,–,1.64
CCCN(C(=O)CSc1nnc(N)s1)c1c(N)n(Cc2ccccc2)c(=O)[nH]c1=O,–,-2
CCN(C(=O)CSc1nnc2ccccn12)C1CCS(=O)(=O)C1 (stereo unspecified),–,0.0236
Cc1ccc(-c2csc(NC3OC(=O)c4ccccc43)n2)cc1 (stereo unspecified),–,-7.01
Cc1cccc(-n2ncc3c(N4CCc5ccccc54)ncnc32)c1,2.59 µM (active),–
CCCc1cc(=O)[nH]c(SCC(=O)Nc2ccc(S(=O)(=O)N3CCCC3)cc2)n1,–,-0.499

Structure (SMILES),Potency,"activity change, positive = activation [%]"
N#CCCN(C(=O)COC(=O)c1ccc2c(c1)OCCO2)c1ccccc1,–,0.0128
CC[C@]1(C(=O)OC)[C@H]2C(=O)N(C)C(=O)[C@H]2[C@H]2CN(C)C(=NCc3ccccc3)N21,–,4.13
Cc1ccc2c(c1)NC(=O)[C@@]1(C)[C@@H](c3ccccc3)[C@H]3COc4ccc(Cl)cc4[C@@H]3N1C2=O,–,-1.37
CCC(C(=O)OC)n1cnc2c(oc3ccccc32)c1=O (stereo unspecified),–,5.09
O=C(C(=O)N1CCc2ccccc2C1)N1CCc2ccccc2C1,–,3.73
CC1(c2ccccc2)NC(=O)N(CC(=O)N2CC(=O)Nc3ccccc32)C1=O (stereo unspecified),–,0.668
COc1cc(OC)cc(C(=O)N[C@H](C(=O)NNC(=O)c2ccc(Br)cc2)C(C)C)c1,–,-3.65
COc1cc(N=Cc2c(O)[nH]c3ccccc23)cc(OC)c1OC,–,0.123
COc1cc2c(cc1OC)/C(=C/C(=O)c1ccc(NC(C)=O)cc1)NCC2,–,9.13
COc1ccccc1N=Cc1c(O)c2ccccc2oc1=O,–,0.524
Cc1ccc(NS(=O)(=O)c2ccc(C(C)C)cc2)cc1S(=O)(=O)N1CCOCC1,–,-5.95
COc1cc(OC)cc(C(=O)Nc2ccc(-c3nc4ccccc4o3)c(O)c2)c1,–,-4.77
COc1ccccc1-c1nnc(NC(=O)c2ccc3ncsc3c2)o1,–,7.32
Cc1ccc2c(c1)C1C[N+](C)(CC(=O)c3ccccc3)CCC1N2C(=O)c1ccccc1Cl (stereo unspecified),–,6.12
Cc1cc(NC(=O)CN2C(=O)NC(CC(C)C)C2=O)no1 (stereo unspecified),–,-1.81
Cc1nccn1CC(=O)N/N=C/c1ccc(O)c(O)c1,–,0.2
COc1ccc(C(=O)NCCSc2ccccc2C)cc1,4.61 µM (active),–
COc1ccc(S(=O)(=O)Nc2cccc3c2O[C@H](CN(C)S(=O)(=O)c2ccc(OC)cc2)[C@@H](C)CN([C@H](C)CO)C3=O)cc1,–,-0.316
CC1CCN(c2oc(-c3ccccc3F)nc2C#N)CC1,16.4 µM (active),–
O=c1c2c(nc3n1CCCCC3)sc1c(O)cccc12,2.06 µM (active),–
COc1cc(SC)ccc1C(=O)N(Cc1ccccc1)c1ccccc1,–,-15.1

Structure (SMILES),Potency,"activity change, positive = activation [%]"
CC(NC(=O)COC(=O)Cn1cc(C(F)(F)F)ccc1=O)c1ccccc1 (stereo unspecified),–,-0.165
COc1cc(C(=O)NC2CCN(C)CC2)ccc1Nc1ncc2c(n1)N(C1CCC(O)CC1)CCC(=O)N2C (stereo unspecified),–,11.5
Cc1ccc(C)c(NC(=O)CN(C)C(=O)COc2ccc3ccccc3c2)c1,–,-2.21
O=C1CSc2ccc(C(=O)NCc3ccccn3)cc2N1,–,6.33
O=C(COC(=O)/C=C/c1cccc(Cl)c1)NCc1cccs1,–,0.0415
COC(=O)C1C(=O)c2c([nH]c(C(=O)OCCSC)c2C)CC1C (stereo unspecified),16.4 µM (active),–
CCCSc1nc2sc3c(c2c(=O)n1-c1ccc(OC)cc1)CCN(C)C3,–,-9.85
CC(C)(C)C(=O)Nc1ccc(-c2cn3cccnc3n2)cc1,18.3 µM (active),–
Cc1sc(NC(=O)c2ccc3ncsc3c2)c(C(N)=O)c1C,2.31 µM (active),–
O=C(Nc1ccn(Cc2ccccc2)n1)c1cccc(F)c1,23.1 µM (active),–
O=C(Nc1cc(S(=O)(=O)Nc2ccc(Cl)cc2)ccc1O)c1ccc(F)cc1F,–,-5.16
CC1(C)C(c2cccs2)=[N+]([O-])C2(CCCCC2=O)N1O (stereo unspecified),–,-5.57
CN(C)C(=O)CCc1ccc2c3c([nH]c2c1)[C@]1(C)[C@@H](C(=O)N2CCOCC2)C[C@H](CC(=O)NCCc2ccccn2)C(=O)N1CC3,–,9.82
CC(C)n1cnc2c(NCc3ccccc3)cc(N[C@@H](CO)Cc3ccccc3)cc21,–,-8.63
Cc1ccsc1C(=O)NNC(=O)COc1ccc(Br)cc1,–,6.26
CCN(C(=O)COC(=O)c1ccccc1O)c1cccc2ccccc12,–,-3.96
O=C(Cn1cnc2c(OCc3ccccc3)ncnc21)NCc1nc2ccccc2[nH]1,–,-2.59
COc1ccc(CC(=O)N[C@@H]2c3cc(OC)c(OC)cc3C[C@H]2OCc2ccccc2)cc1,–,-1.99
CC(C)C(=O)NCc1cc(-c2ccc(Cl)cc2)no1,–,7.48
